Screening data from PubChem.
MEKK2mut PB1 HTS – MEK5 binding signal on mutant MEKK2 PB1, primary screen, biochemical, multiplex bead flow cytometry, Alexa488-MEK5; percent response, % at 10 µM; Alexa488-MEK5 binding to MEKK2 mutant; 0.35% of 290,000 active; in the data active means percent response above about 24%, passing the limit was not always enough
MEKK3 PB1 HTS – modulators of MEKK3-MEK5 PB1 binding, primary screen, biochemical, wildtype MEKK3, multiplex bead flow cytometry, Alexa488-MEK5. Mitogen-activated protein kinase kinase kinase 3 (Homo sapiens), Q99759. bead-based flow cytometry, Alexa488-MEK5 binding to MEKK3; actives lie on both sides; 0 = blocked by unlabeled MEK5, 100 = vehicle. binding response (% of control), % at 10 µM. 1.4% of 290,000 active. AID 1529, 2009;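 active means binding response more than 3 SD above or below the average of its plate-row segment, actives on both sides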;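 further: Alexa488 bead fluorescence after subtracting the streptavidin-only scavenger bead signal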
Target sequence (Q99759 whole entry, looked up): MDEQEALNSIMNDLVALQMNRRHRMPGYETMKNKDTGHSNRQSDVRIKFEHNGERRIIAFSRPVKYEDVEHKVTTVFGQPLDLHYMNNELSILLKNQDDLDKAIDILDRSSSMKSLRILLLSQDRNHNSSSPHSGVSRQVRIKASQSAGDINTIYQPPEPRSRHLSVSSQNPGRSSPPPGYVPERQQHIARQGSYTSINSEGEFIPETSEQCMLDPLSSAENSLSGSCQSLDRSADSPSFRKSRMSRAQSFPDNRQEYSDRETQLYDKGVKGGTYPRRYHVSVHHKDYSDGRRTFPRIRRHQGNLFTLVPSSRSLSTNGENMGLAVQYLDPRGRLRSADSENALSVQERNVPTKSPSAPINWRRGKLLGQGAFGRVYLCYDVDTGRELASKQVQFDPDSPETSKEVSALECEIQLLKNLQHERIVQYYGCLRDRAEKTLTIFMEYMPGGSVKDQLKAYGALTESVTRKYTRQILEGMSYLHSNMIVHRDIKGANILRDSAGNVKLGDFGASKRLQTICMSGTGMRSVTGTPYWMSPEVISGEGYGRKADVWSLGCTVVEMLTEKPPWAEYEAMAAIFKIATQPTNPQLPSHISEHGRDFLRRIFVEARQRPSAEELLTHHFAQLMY
TMEM16A inh – TMEM16A chloride channel inhibitors, primary screen, cell-based, HTS. Anoctamin-1 (Mus musculus), Q8BHY3. normalized B-score (activity score, 25-100; higher = stronger inhibition) at 10 µM. AID 588511, 2011. 1.2% of 310,000 active. HEK293 TMEM16A/YFP iodide influx fluorescence, ionomycin;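 active means ratio plate-corrected score three or more library SD toward inhibition, starting fluorescence score within five deviations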;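 further: score derived from kinetic fluorescence span divided by baseline fluorescence per well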
NTR1 ag – agonists of human NTR1, primary screen, imaging, U2OS cells, beta-arrestin-GFP, high content. Neurotensin receptor type 1 (Homo sapiens), P30989. NTR1-U2OS beta-arrestin-GFP spot imaging, agonist mode. activation, % at 20 µM. 0.17% of 330,000 active;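 active means activation at or above 40% of the spot to cytoplasm intensity ratio, with at least 20 cells analyzed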
ANO1 activ – TMEM16A chloride channel activators or potentiators, primary screen, cell-based, HTS. Anoctamin-1 (Mus musculus), Q8BHY3. HEK293 TMEM16A/YFP-H148Q/I152L, iodide quench fluorescence; hits give low values. B-score at 10 µM. 0.3% of 340,000 active. AID 623877, 2012;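 active means fluorescence-ratio B-score plate-corrected deviation score at least 3 library SD below zero, with starting fluorescence score within 5 deviations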;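 further: channel opened by trigger with iodide after compound preincubation; score built on the fluorescence ratio of max minus min over baseline; more negative score means more quench and so TMEM16A activation or potentiation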
MEKK2 WT-MEK5 – modulators of MEK5 binding to wildtype MEKK2, primary screen, biochemical, multiplex bead flow cytometry, Alexa488-MEK5; Mitogen-activated protein kinase kinase kinase 2 (Homo sapiens), Q9Y2U5; 1.1% of 290,000 active; binding response (% of control), % at 10 µM; AID 1531, 2009; Alexa488-MEK5 binding to MEKK2 WT; actives lie on both sides; in the data active means binding response below about 67% or above about 130%
MEKK2wt confirm – modulators of MEK5 binding to wildtype MEKK2, confirmation, biochemical, single concentration, multiplex bead flow cytometry | AID 1892, 2009 | Alexa488-MEK5 binding to MEKK2 WT; actives lie on both sides | binding response (% of control), % at 10 µM | shares compounds with MEKK3 PB1 HTS | 2.4% of 5,900 active; in the data active means binding response below about 16% or above about 210%; inactive means in between
MEKK2mut-MEK5 – mutant MEKK2 PB1-MEK5 binding signal retest – biochemical, single concentration, multiplex bead flow cytometry, confirmation; shares compounds with MEKK3 PB1 HTS; Alexa488-MEK5 binding to MEKK2 mutant; percent response, % at 10 µM; 2% of 5,900 active; AID 1893, 2009; in the data active means percent response mostly above about 71%, no sharp cut-off; inactive means mostly below about 38%;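 further: higher means compound restores mutant binding toward wildtype level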
MEKK3 confirm – MEKK3 wild-type PB1 binding to MEK5, inhibitors, confirmation, biochemical, bead multiplex flow cytometry, single concentration, wildtype. Alexa488-MEK5 binding to MEKK3; hits give low values. shares compounds with MEKK3 PB1 HTS. binding response (% of control), % at 10 µM. 1.8% of 5,900 active;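 active means binding response below 72% of control, or above a set upper limit, though filed actives all read lower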
Hits are given with their value; – = inactive; · = no result given; ! = repeats disagree; [ ] = dose if it differs, or a comment. The list is not random: actives were taken first. Their share in the collection is about 3.4%.

SMILES | MEKK2mut PB1 HTS | MEKK3 PB1 HTS | TMEM16A inh | NTR1 ag | ANO1 activ | MEKK2 WT-MEK5 | MEKK2wt confirm | MEKK2mut-MEK5 | MEKK3 confirm
c1ccc(CC(NCc2ccco2)c2ccccc2)cc1 (stereo unspecified) | – | 129 | – | – | – | – | – | – | –
COc1cc2c3cc1Oc1cc(ccc1O)C[C@@H]1c4c(cc(OC)c(O)c4Oc4ccc(cc4)C[C@H]3N(C)CC2)CCN1C | – | – | – | – | – | 134 | – | – | –
Cn1cccc1/C=C1/C(=O)NC(=S)N(Cc2ccc(F)cc2)C1=O | – | – | – | – | – | 56[inhibitor] | – | – | –
Cc1cccc(N2C(=O)NC(=O)/C(=C\c3ccc4c(c3)CCCN4Cc3ccccc3)C2=O)c1 | 159 | 139 | – | – | – | 146 | – | – | –
CC1(C)C2SCC(=O)N2CCN1CC(=O)NN (stereo unspecified) | – | 128 | – | – | – | – | – | – | –
Cc1ccccc1-n1c(-c2ccoc2)nc2ccccc2c1=O | – | – | – | – | – | – | · | · | ·
C=CCN1C(=O)/C(=C/c2cc(C)n(-c3ccccn3)c2C)C(=O)NC1=S | – | – | – | – | – | 61[inhibitor] | – | – | –
Cn1cccc1/C=C1/C(=O)NC(=O)N(Cc2ccc(F)cc2)C1=O | – | – | – | – | – | – | · | · | ·
O=C1NC(=O)N(C2CCCCC2)C(=O)C1C1c2ccccc2C(=O)N1Cc1ccccc1 (stereo unspecified) | – | 76[inhibitor] | – | – | – | – | – | – | –
CC1(c2ccccc2)NCCN2C(=O)CSC21 (stereo unspecified) | – | – | – | – | – | – | · | · | ·
N#CCN1CCN(c2ccc(C(F)(F)F)cc2)CC1 | – | – | – | – | – | – | · | · | ·
C=CCN1CC[C@]23c4c5ccc(O)c4O[C@H]2/C(=N/NC(=O)c2ccccc2)CC[C@@]3(O)[C@H]1C5 | – | – | – | – | – | – | · | · | ·
CN1/C(=C\C=C2C(=O)NC(=S)NC2=O)C(C)(C)c2ccccc21 | – | – | · | – | – | – | · | · | ·
CCC(=NCc1ccco1)c1c(O)n(C)c(=O)n(C)c1=O | – | – | – | – | – | – | · | · | ·
COc1cc(N2CCOCC2)ccc1/C=C1\C(=O)NC(=O)N(C2CCCCC2)C1=O | – | 130 | – | – | – | – | – | – | –
Cc1c2ccncc2c(C)c2c1[nH]c1ccccc12 | 28 | 72[inhibitor] | – | – | – | 201 | – | – | –
CN(C)CCN=Cc1c(O)n(-c2cccc(C(F)(F)F)c2)c(=O)[nH]c1=O | – | 2.0[inhibitor] | – | – | – | -2.0[inhibitor] | – | – | –
CNCCc1c[nH]c2ccccc12 | – | – | – | – | · | – | · | · | ·
ClCCN1CCN(c2ccnc3cc(Cl)ccc23)CC1 | – | – | – | – | – | 154 | – | – | –
CN1c2ccc([N+](=O)[O-])cc2CC2(C(=O)NC(=O)NC2=O)C1c1ccccc1 (stereo unspecified) | – | 134 | – | – | – | – | – | – | –
O=c1[nH]sc2cc(F)ccc12 | – | – | · | · | – | – | · | · | ·
CC(NCc1cccc(Cl)c1Cl)C(O)c1ccccc1 (stereo unspecified) | – | – | – | – | – | 43[inhibitor] | – | – | –
CC/C(=N\Nc1ccccc1)c1c(O)n(-c2ccc(OC)cc2)c(=O)[nH]c1=O | – | – | – | – | – | – | · | · | ·
CN1CC[C@@]23CCCC[C@@H]2[C@@H]1Cc1ccc(O)cc13 | – | – | – | – | – | – | · | · | ·
O=C1N(CN2CCOCC2)c2ccccc2C1(O)c1c[nH]c2ccccc12 (stereo unspecified) | – | – | – | – | – | – | · | · | ·
SMILES | MEKK2mut PB1 HTS | MEKK3 PB1 HTS | TMEM16A inh | NTR1 ag | ANO1 activ | MEKK2 WT-MEK5 | MEKK2wt confirm | MEKK2mut-MEK5 | MEKK3 confirm
CC1CCCCN1CC(=O)c1ccc2cc[nH]c2c1 (stereo unspecified) | · | · | – | – | – | · | · | · | ·
COc1ccc(CNCCc2c(C)[nH]c3ccc(OC(F)(F)F)cc23)c(OC)c1 | – | – | – | – | – | 139 | – | – | –
Cc1ccc(CN2C3CCCC2CC(NC(=S)NCc2ccccc2)C3)cc1 (stereo unspecified) | 62 | – | – | – | – | 195 | – | – | –
CC(C)Oc1cccc(NC(=O)c2cccn(Cc3ccc4c(c3)OC(F)(F)O4)c2=O)c1 | – | – | – | – | – | – | · | · | ·
CNC(=S)NC1CC2CCCC(C1)N2CC(C)C (stereo unspecified) | – | – | – | – | – | – | · | · | ·
COC(=O)C1=C(c2ccc(S(C)(=O)=O)cc2)C[C@@H]2CC[C@H]1N2C(=O)NCc1cccc2ccccc12 | – | – | – | – | – | – | · | · | ·
CC/C(=N\Nc1cccc2ccccc12)c1c(O)[nH]c(=O)[nH]c1=O | – | – | – | – | – | 36[inhibitor] | – | – | –
O=c1cc(C(F)(F)F)c2cc3c4c(c2o1)CCCN4CCC3 | – | – | – | – | – | – | · | · | ·
CC1=NN(c2ccccc2)C(=O)C1/C=C1/C(=O)NC(=O)N(c2cccc(C)c2)C1=O (stereo unspecified) | – | – | · | · | · | – | · | · | ·
COc1ccccc1-n1c(O)c(/C=N/N2CCCCC2)c(=O)n(-c2ccccc2OC)c1=S | – | – | – | – | – | – | · | · | ·
CS(=O)(=O)Nc1ccc(Cc2noc(-c3ccc4[nH]cc(CCN)c4c3)n2)cc1 | – | – | – | – | · | 156! | – | – | –
COC(=O)C1=C(c2ccc3ccccc3c2)C[C@@H]2CC[C@H]1N2C(=O)NCCNC(C)=O | · | · | · | – | – | · | · | · | ·
CCc1ccc(NP(=O)(Oc2ccccc2F)Oc2ccccc2F)cc1 | – | 1.0[inhibitor] | – | – | – | -3.0[inhibitor] | – | – | –
Oc1ccc2c3c1OC1C(O)CC[C@@]4(O)[C@@H](C2)N(CC2CCC2)CC[C@]314 (stereo partly specified) | – | – | – | – | · | 53![inhibitor] | – | – | –
CCC(N)Cc1c[nH]c2ccccc12 (stereo unspecified) | – | 64[inhibitor] | · | – | – | – | – | – | –
